Values joined by “and” are separate entries in the source; they are usually repeats but may differ in a detail not shown here. Identical values can stand only once. Counter-ions that a name gives are not always drawn. ± gives the standard deviation of the averaged measurements. The full ranking holds about 2,600 compounds; the median of “total cell number (DAPI+ nuclei) relative to DMSO vehicle control” is about -1.4, and the lowest 2% start at about -23. For the sample, the lowest values were picked, then their nearest neighbours and some compounds at random.
test system: jimpy (Plp1 jimpy) mouse iPSC-derived oligodendrocyte progenitor cells; test: total cell number (DAPI+ nuclei) relative to DMSO vehicle control (SDs above negative control mean); higher = more surviving cells; conditions: 10 µM; 3 days

SMILES | total cell number
Cc1cc(C)c(/C=C2\C(=O)Nc3ccccc32)[nH]1 | -3.96
COC1=CC(c2cc3ccccc3[nH]2)=N/C1=C\c1[nH]c(C)cc1C [Obatoclax Mesylate (GX15-070)] | -27.6
Cc1cc(C)c(/C=C2\C(=O)Nc3ccccc32)[nH]1 [Semaxanib (SU5416)] | -1.49
C[C@H](NC(=O)Cc1cc(F)cc(F)c1)C(=O)N[C@@H]1C(=O)N(C)c2ccccc2-c2ccccc21 | -6.63
NS(=O)(=O)c1nn2cc(-c3ccccc3)nc2s1 | -5.78
CCCCCCCC/C=C\CCCCCCCC(=O)NCc1ccc(O)c(OC)c1 [Olvanil] | -4.4
Cc1cc(Nc2cc(N3CCN(C)CC3)nc(/C=C/c3ccccc3)n2)n[nH]1 | -26.3
O=C(Nc1ccc2[nH]ncc2c1)C1CCC1 [Rhodblock 6] | -2.58
C[C@@H](N)[C@H]1CC[C@H](C(=O)Nc2ccncc2)CC1 | -1.42 and -2.14
Cc1cc(Nc2cc(N3CCN(C)CC3)nc(Sc3ccc(NC(=O)C4CC4)cc3)n2)n[nH]1 [VX-680 (Tozasertib, MK-0457)] | -24
Fc1ccc(C(OCCCc2cnc[nH]2)c2ccc(F)cc2)cc1 | -1.91
CC(C)NCC(O)c1ccc(NS(C)(=O)=O)cc1 (racemic) [(±)-Sotalol hydrochloride] | -1.64
COCCNC(=O)COc1ccc(OCCNC[C@H](O)COc2ccccc2)cc1 [ZD 7114 hydrochloride] | -0.987
CCCC(=O)O[C@]1(C(=O)COC(C)=O)CC[C@H]2[C@@H]3C[C@H](F)C4=CC(=O)C=C[C@]4(C)[C@@]3(F)[C@@H](O)C[C@@]21C [Difluprednate] | 4.34
COc1cc(N2CCN(C)CC2)ccc1Nc1nccc(-c2cn(C)c3cnccc23)n1 | -15.9
O=C(O)Cc1ccc(O)c(O)c1 [3,4-Dihydroxyphenylacetic acid] | -1.97
Nc1nc(Cl)nc2c1ncn2[C@@H]1O[C@H](CO)[C@@H](O)[C@@H]1F [Clofarabine] | -21.2
Nc1nc(Cl)nc2c1ncn2[C@H]1C[C@H](O)[C@@H](CO)O1 [Cladribine] | -22.8
Nc1nc(Cl)nc2c1ncn2[C@@H]1O[C@H](CO)[C@@H](O)[C@H]1O [2-Chloroadenosine] | -3.18
c1cnc2cc3c(cc2n1)[C@@H]1CNC[C@H]3C1 [Varenicline tartrate] | -2.7
c1cnc2cc3c(cc2n1)[C@@H]1CNC[C@H]3C1 [Varenicline Tartrate] | 1.55

SMILES | total cell number
O=C(O)C1(C(=O)O)CCC1.[NH2-].[NH2-].[Pt+2] [Carboplatin] | -4.56 ± 1.4
CSc1nc(N)c2ncn([C@@H]3O[C@H](COP(=O)(O)OP(=O)(O)OP(=O)(O)O)[C@H](O)C3O)c2n1 (some centres not stated) [2-Methylthioadenosine triphosphate tetrasodium] | 1.81
Nc1ncnc2c1c(-c1ccc(Oc3ccccc3)cc1)cn2C1CCCC1 | -5.56
C=CC(=O)N1CCC[C@@H](n2nc(-c3ccc(Oc4ccccc4)cc3)c3c(N)ncnc32)C1 | -8.95
Nc1ncnc2c1c(-c1cccc(OCc3ccccc3)c1)cn2C1CC(CN2CCCC2)C1 (configuration not stated) | -25.8
O=C(Nc1ccccc1C(=O)NC1CCCCNC1=O)c1cc2ccccc2s1 (configuration not stated) | -0.315
COC(=O)N[C@H](C(=O)N1CCC[C@H]1c1ncc(-c2ccc(-c3ccc(-c4cnc([C@@H]5CCCN5C(=O)[C@@H](NC(=O)OC)C(C)C)[nH]4)cc3)cc2)[nH]1)C(C)C | -5.73
COc1cccc2c1[C@@H]1CN(CCCCn3c(=O)[nH]c4c(sc5ncc(-c6ccccc6)nc54)c3=O)C[C@@H]1CO2 [Fiduxosin hydrochloride] | -6.17
Cc1nc(C(=O)NCC(=O)O)c(O)c2ccc(Oc3ccccc3)cc12 | 3.22
C[C@@H](Oc1cc(-n2cnc3ccc(CN4CCN(C)CC4)cc32)sc1C(N)=O)c1ccccc1C(F)(F)F | -14.7
CC(C)c1cc(C(=O)N2Cc3ccc(CN4CCN(C)CC4)cc3C2)c(O)cc1O | -25.7
Nc1ncnc2c1ncn2[C@@H]1O[C@H](COP(=O)(O)OP(=O)(O)OP(=O)(O)OP(=O)(O)OC[C@@H]2O[C@H](n3cnc4c(N)ncnc43)C(O)[C@@H]2O)[C@H](O)C1O (some centres not stated) [P1,P4-Di(adenosine-5')tetraphosphate triammonium] | -0.947
Nc1c(S(=O)(=O)O)cc(Nc2ccc(Nc3nc(Cl)nc(Nc4cccc(S(=O)(=O)O)c4)n3)c(S(=O)(=O)O)c2)c2c1C(=O)c1ccccc1C2=O [Reactive Blue 2] | -0.98
C[C@@H]1O[C@@H](O[C@H]2[C@H](Oc3cc(O)c(C(=O)CCc4ccc(O)cc4)c(O)c3)O[C@H](CO)[C@@H](O)[C@@H]2O)[C@H](O)[C@H](O)[C@H]1O [Naringin Dihydrochalcone] | -0.984
Cc1nc2c([nH]1)c(=O)n(C)c(=O)n2Cc1ccco1 [Furafylline] | -0.322
C=CC(=O)Nc1cccc(Nc2nc(Nc3ccc(OCCOC)cc3)ncc2F)c1 | -15.3
O=C(Nc1cccc(Nc2ncc(Br)c(NCCc3cnc[nH]3)n2)c1)N1CCCC1 | -24.3
O=C(NCCCNc1nc(Nc2cccc(NC(=O)N3CCCC3)c2)ncc1I)c1cccs1 | -23.5
Cc1cnc(Nc2ccc(OCCN3CCCC3)cc2)nc1Nc1cccc(S(=O)(=O)NC(C)(C)C)c1 | -12.3
NC[C@@H]1O[C@H](c2ccccc2)Cc2c1ccc(O)c2O | -2.54
CCCCCCCCCCCCc1ccc(S(=O)(=O)Nc2nncs2)cc1 | 1.21
